# From PubChem BioAssay (NCATS)
# Records with an inconclusive call do not appear. Entries that show only a call come without a potency. More than one record can exist for a structure, and the calls need not agree. Active and inactive are the calls of the source. Unless noted, calls follow the shape of the dose curve; as a rule, active = well fitted curve in the direction sought with a large enough effect; inconclusive = small, poorly fitted or top-dose-only effect, or another doubt; inactive = no such curve, though single readings can be large; an effect the other way counts as inactive or inconclusive.
# What was measured:
# [1] = qHTS for Inhibitors of Plasmodium falciparum (DD2) proliferation (AID 504314);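 also: parasite DNA measured by SYBR Green fluorescence after red cell lysis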
# Method in brief: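 SYBR Green DNA-fluorescence growth assay: infected RBCs at 0.3% parasitemia, 2.5% hematocrit, 72 h compound exposure, 37C, 5% CO2; overnight lysis with dye at RT; normalized to 0.29 uM artemisinin and vehicle.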
# [2] = qHTS for Inhibitors of Plasmodium falciparum (7G8) proliferation (AID 504316); also: nearly all actives have a fitted effect of over 65% in size
# Method in brief: (§1)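 Parasite growth measured as SYBR Green DNA fluorescence (ex 485, em 535 nm) after overnight lysis following 72 h culture at 37 °C, 0.3% parasitemia, 2.5% hematocrit. Values normalized against DMSO and 0.29 uM artemisinin controls, with plate-stack correction.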
# [3] = qHTS for Inhibitors of Plasmodium falciparum (HB3) proliferation (AID 504318); also: nearly all actives have a fitted effect of over 60% in size; also: potency is read from the fitted curve at half-maximal effect
# Method in brief: as §1
# [4] = AP1 Signaling Pathway (AID 357; active = well fitted curve in either direction with a large enough effect, not every such curve was filed as active;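 also: ME-180 reporter cells stimulated with EGF at its EC50 level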)
# Method in brief: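 Read-out was the 460nm/530nm emission ratio (excitation 405nm) after CCF4 loading for 2.5 hours at room temperature. Cells carried an AP-1-driven beta-lactamase reporter, were stimulated with EC50 EGF plus compound for 5 hours, and AC50 values came from titrations.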
# [5] = target: Cytochrome P450 1A2 (Homo sapiens) (UniProt P05177); test: p450-cyp1a2 (AID 410; calls by dose curve; also: potency is read from the fitted curve at half-maximal effect)
# Method in brief: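 Read-out is luminescence from luciferin produced by CYP1A2 demethylation of Luciferin-ME (100uM, at Km). Detection reagent stopped the 60 min NADPH-dependent reaction; signals were normalized to 57 uM furafylline.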
# [6] = Stat Signaling Pathway (AID 446; active = well fitted curve in either direction with a large enough effect, not every such curve was filed as active;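 also: ME-180 cervical cancer cells given 40 pM IL-6 alongside compound; SIE-controlled beta-lactamase reporter measured as 460/530 nm FRET emission ratio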)
# Method in brief: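 Emission at 460 and 530 nm (excitation 405 nm) reports SIE-controlled beta-lactamase in ME-180 cells. Cells received compound with 40 pM IL-6 for 5 hrs at 37 C; data scaled between 300 pM IL-6 and 125 nM JAK-inhibitor controls.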
# [7] = target: Glucocorticoid receptor (Homo sapiens) (UniProt P04150); test: GR-EFC Redistribution (AID 451; calls by dose curve; also: potency is read from the fitted curve at half-maximal effect); conditions: CHO-K1 GR-EFC translocation, beta-gal luminescence, 2 h
# Method in brief: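 CHO-K1 cells stably expressing nuclear-localized β-gal enzyme acceptor and GR fused C-terminally to the enzyme donor fragment; ligand-driven nuclear translocation restores β-gal by complementation. Compounds titrated up to 46 uM final, 2 h at 37 °C; luminescence read.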
# [8] = target: Mitogen-activated protein kinase 10 (Mus musculus) (UniProt Q61831); test: JNK3 AlphaScreen Assay (AID 530; active = well fitted curve in either direction with a large enough effect, not every such curve was filed as active;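 also: kinase came from lysate of stimulated human HepG2 cells; signal reports phosphorylation of biotinylated GST-cJun 1-79 at Ser73 with 10 µM ATP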)
# Method in brief: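 Biotinylated GST-cJun(1-79) served as substrate for JNK3 in HepG2 lysates stimulated with IL-1beta and TNF-alpha. ATP was 10 uM final, pH 7.6. Ser73 phosphorylation was quantified by AlphaScreen (680 nm excitation).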
# [9] = target: 3',5'-cyclic-AMP phosphodiesterase 4B (Homo sapiens) (UniProt Q07343); test: qHTS Assay for Inhibitors of PDE-IV (AID 607; active = well fitted activation curve with a large enough effect in the main read-out, with a control signal flat, not every such curve was filed as active)
# Method in brief: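 The readout is membrane depolarisation from a cAMP-sensing CNG channel, detected with a potential dye at ex 535/em 590. Cells were HEK293-derived (endogenous PDE-IV) at 1000 cells/well, titrated up to 22.9 uM final.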
# [10] = target: Cytochrome P450 2C9 (Homo sapiens) (UniProt P11712); test: qHTS Assay for Inhibitors and Substrates of Cytochrome P450 2C9 (AID 883); also: nearly all actives have a fitted effect of over 60% in size
# Method in brief: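 A luminogenic readout tracked human CYP2C9 (10nM) converting deoxyluciferin (100uM, at KM) in 25mM KPO4 during 60 min at 37C with regenerated NADPH. Values normalized to 57uM sulphaphenazole as complete inhibition.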
# [11] = target: Cytochrome P450 3A4 (Homo sapiens) (UniProt P08684); test: qHTS Assay for Activators of Cytochrome P450 3A4 (AID 885); also: nearly all actives have a fitted effect of over 65% in size; also: potency is read from the fitted curve at half-maximal effect
# Method in brief: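 Activators are scored by enhanced luminescence from CYP3A4 conversion of luciferin-PPXE (25uM, equal to KM) to luciferin, after 60 min at RT with an NADPH-regenerating system.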
# [12] = target: Cytochrome P450 2C19 (Homo sapiens) (UniProt P33261); test: qHTS Assay for Inhibitors and Substrates of Cytochrome P450 2C19 (AID 899); also: nearly all actives have a fitted effect of over 60% in size
# Method in brief: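 NADPH-dependent conversion of Luciferin-H EGE (10uM, at KM) by 5nM enzyme in 50mM KPO4, 60 min at 37C following 10 min compound preincubation. Stopped with luciferin detection buffer; luminescence read after 20 min.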
# [13] = target: DNA dC->dU-editing enzyme APOBEC-3G (Homo sapiens) (UniProt Q9HC16); test: qHTS for inhibitors of Vif-A3G interactions: Validation (AID 588379)
# Method in brief: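 Yellow fluorescence (Ex 488, Em 500-530) of Vif-coexpressing HeLa A3G-eYFP cells, scanned by Acumen cytometer, reports blocked A3G degradation. Cells plated at 700/well overnight at 37 deg C before compound addition, then a further overnight compound incubation at 37 deg C.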
# [14] = Primary qHTS for small molecule stabilizers of the endoplasmic reticulum resident proteome: Secreted ER Calcium Modulated Protein (SERCaMP) assay (AID 1508630)
# Method in brief: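 The SH-SY5Y reporter protocol was run at 3 concentrations up to 38.3 uM (primary) or 11 concentrations (follow-up): 16 h compound, 100 nM thapsigargin for 4 h, then extracellular luciferase luminescence.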
# [15] = target: Cytochrome P450 3A4 (Homo sapiens) (UniProt P08684); test: qHTS Assay for Inhibitors and Substrates of Cytochrome P450 3A4 (AID 884); also: nearly all actives have a fitted effect of over 50% in size; also: potency is read from the fitted curve at half-maximal effect
# Method in brief: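 Luminescent readout of luciferin produced by CYP3A4 (20 nM) dealkylation of Luciferin-PPXE, 25 uM (its KM). NADPH-driven reaction ran 60 min at RT after 10 min compound preincubation; data scaled to 57 uM ketoconazole as 100% inhibition.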
# [16] = qHTS Assay for Identifying Gametocytocidal Compounds (AID 743244);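 also: actives lower the fluorescent signal which means gametocytes are killed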; conditions: P. falciparum 3D7 stage III-V gametocytes, alamarBlue, 72 h; max response: stronger effect = lower value
# Method in brief: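 Compounds are pinned into medium, gametocytes (stage III–V, 3D7, 20,000 cells/well) added, and plates held 72 h at 37 °C in 5% CO2. AlamarBlue follows for 24 h before fluorescence reading.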
# [17] = target: Glucocorticoid receptor (Homo sapiens) (UniProt P04150); test: GR-GFP Redistribution (AID 450;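 active = compounds whose dose series gives a full or clear partial fitted curve of increased nuclear translocation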; also: potency is read from the fitted curve at half-maximal effect); conditions: U2OS GR-GFP nuclear translocation, laser cytometry, 2 h
# [18] = target: Ubiquitin carboxyl-terminal hydrolase 1 (Homo sapiens) (UniProt O94782); test: Inhibitors of USP1/UAF1: Pilot qHTS (AID 504865);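 also: rhodamine fluorescence freed from ubiquitin-rhodamine substrate followed over time; top concentration of the series differs between compounds; nearly all actives have a fitted effect of over 35% in size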
# Method in brief: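 In 50mM HEPES pH 7.8 containing 0.5mM EDTA, 1mM TCEP, 0.1 mg/ml BSA and 0.01% Tween-20, 1nM USP1/UAF1 is exposed to compound for 15 min, then Ub-Rho (150nM final) is added and fluorescence is read over time.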
# [19] = Cytotoxicity counterscreen for inhibitors of SARS-CoV-2 cell entry (AID 1645845; calls by dose curve; also: nearly all actives have a fitted effect of over 50% in size)
# Method in brief: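 After a 15 min room-temperature ATPLite 1step step, luminescence reflected ATP remaining in HEK293-ACE2 cells exposed to compound for 1 h plus 48 h at 37 C, with percent activity set by cell and no-cell controls.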
# [20] = Primary qHTS to identify inhibitors of SARS-CoV-2 cell entry (AID 1645846; calls by dose curve; also: nearly all actives have a fitted effect of over 45% in size); conditions: activity change, negative = inhibition: at 57.1 µM (top of the series) unless noted
# Method in brief: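 Inhibition of spike-mediated entry was scored in human ACE2-transfected Expi293F cells. Particles were MLV-pseudotyped with Wuhan-Hu-1 S carrying a 19-aa C-terminal deletion; signal was luciferase after two days, scaled between spike PP and fusion-protein-free PP.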
# [21] = target: Tumor susceptibility gene 101 protein (Homo sapiens) (UniProt Q99816); test: qHTS Assay for Iinhibitors of HIV-1 Budding by Blocking the Interaction of PTAP/TSG101: Hit Validation (AID 651600); also: nearly all actives have a fitted effect of over 70% in size
# Method in brief: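 Compounds are added to the Tsg101 binding domain (10 uM final) in pH 7.5 HEPES buffer. FITC-PTAP peptide follows at 50 nM final. After 20 min at r.t., polarized FITC emission is measured.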
# Glucocorticoid receptor (Homo sapiens), sequence (P04150 whole entry, looked up, the tested form may be a part): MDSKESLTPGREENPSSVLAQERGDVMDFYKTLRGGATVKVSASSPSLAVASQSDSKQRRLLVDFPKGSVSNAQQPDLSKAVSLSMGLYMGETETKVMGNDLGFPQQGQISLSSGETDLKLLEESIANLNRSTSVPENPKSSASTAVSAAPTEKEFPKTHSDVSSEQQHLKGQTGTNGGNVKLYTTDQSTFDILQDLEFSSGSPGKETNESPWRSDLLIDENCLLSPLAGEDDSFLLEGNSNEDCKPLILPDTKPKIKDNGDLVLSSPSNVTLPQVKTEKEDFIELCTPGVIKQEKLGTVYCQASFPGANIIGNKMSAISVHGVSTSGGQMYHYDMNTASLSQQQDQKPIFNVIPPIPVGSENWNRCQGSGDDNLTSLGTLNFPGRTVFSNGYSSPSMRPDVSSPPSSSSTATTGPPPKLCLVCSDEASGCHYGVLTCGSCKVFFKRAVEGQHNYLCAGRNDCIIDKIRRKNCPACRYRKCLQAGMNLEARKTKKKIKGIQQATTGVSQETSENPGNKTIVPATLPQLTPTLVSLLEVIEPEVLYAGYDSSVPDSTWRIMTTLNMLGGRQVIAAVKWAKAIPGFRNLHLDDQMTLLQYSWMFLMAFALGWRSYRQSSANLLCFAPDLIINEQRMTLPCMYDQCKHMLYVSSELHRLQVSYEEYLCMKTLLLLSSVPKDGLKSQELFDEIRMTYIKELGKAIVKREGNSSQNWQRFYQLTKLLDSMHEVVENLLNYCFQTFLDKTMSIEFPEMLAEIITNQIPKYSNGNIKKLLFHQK
# DNA dC->dU-editing enzyme APOBEC-3G (Homo sapiens), sequence (Q9HC16 whole entry, looked up): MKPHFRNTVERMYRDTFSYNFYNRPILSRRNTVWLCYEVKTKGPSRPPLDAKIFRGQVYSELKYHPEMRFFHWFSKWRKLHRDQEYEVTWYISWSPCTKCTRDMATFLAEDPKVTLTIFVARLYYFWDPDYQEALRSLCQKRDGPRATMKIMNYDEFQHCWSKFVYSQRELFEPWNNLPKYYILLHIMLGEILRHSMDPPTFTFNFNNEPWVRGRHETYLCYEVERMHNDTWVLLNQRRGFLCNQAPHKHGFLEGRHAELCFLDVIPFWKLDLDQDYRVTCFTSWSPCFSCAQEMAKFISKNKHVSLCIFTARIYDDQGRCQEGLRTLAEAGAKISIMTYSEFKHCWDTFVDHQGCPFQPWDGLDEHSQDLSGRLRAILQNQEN
# Cytochrome P450 3A4 (Homo sapiens), sequence (P08684 whole entry, looked up): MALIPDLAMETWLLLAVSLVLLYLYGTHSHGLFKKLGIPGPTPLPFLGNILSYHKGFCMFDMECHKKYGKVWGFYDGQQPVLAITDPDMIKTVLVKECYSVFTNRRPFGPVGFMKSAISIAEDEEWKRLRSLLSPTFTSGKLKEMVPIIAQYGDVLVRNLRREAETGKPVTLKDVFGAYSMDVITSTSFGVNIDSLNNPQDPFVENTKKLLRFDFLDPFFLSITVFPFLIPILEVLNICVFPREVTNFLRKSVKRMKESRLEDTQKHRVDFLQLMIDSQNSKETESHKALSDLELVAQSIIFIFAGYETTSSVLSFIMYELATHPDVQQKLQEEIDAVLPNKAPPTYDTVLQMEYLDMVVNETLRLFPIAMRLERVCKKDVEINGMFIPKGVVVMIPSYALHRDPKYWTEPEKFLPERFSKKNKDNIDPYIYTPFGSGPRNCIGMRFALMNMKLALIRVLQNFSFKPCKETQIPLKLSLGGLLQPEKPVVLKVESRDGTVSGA
# 3',5'-cyclic-AMP phosphodiesterase 4B (Homo sapiens), sequence (Q07343 whole entry, looked up): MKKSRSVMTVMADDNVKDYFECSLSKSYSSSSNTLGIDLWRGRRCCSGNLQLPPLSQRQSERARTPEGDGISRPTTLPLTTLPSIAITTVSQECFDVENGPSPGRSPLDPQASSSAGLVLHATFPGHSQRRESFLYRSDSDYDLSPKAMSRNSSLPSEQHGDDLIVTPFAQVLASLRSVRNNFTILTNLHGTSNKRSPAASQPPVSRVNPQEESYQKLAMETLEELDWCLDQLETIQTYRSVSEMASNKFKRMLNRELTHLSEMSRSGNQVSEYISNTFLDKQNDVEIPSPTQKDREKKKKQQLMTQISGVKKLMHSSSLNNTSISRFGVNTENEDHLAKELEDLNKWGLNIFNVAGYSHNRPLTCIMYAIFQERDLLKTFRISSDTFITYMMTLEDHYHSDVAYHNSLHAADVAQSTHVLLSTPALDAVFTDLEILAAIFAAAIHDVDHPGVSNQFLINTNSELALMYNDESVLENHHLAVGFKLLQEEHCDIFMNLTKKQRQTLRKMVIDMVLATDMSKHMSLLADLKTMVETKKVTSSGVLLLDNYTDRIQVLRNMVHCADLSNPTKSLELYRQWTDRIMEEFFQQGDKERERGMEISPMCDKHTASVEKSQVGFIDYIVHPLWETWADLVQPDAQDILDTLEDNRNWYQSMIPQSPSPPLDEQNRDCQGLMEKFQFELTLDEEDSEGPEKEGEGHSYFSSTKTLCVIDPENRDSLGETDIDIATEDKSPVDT
# Ubiquitin carboxyl-terminal hydrolase 1 (Homo sapiens), sequence (O94782 whole entry, looked up): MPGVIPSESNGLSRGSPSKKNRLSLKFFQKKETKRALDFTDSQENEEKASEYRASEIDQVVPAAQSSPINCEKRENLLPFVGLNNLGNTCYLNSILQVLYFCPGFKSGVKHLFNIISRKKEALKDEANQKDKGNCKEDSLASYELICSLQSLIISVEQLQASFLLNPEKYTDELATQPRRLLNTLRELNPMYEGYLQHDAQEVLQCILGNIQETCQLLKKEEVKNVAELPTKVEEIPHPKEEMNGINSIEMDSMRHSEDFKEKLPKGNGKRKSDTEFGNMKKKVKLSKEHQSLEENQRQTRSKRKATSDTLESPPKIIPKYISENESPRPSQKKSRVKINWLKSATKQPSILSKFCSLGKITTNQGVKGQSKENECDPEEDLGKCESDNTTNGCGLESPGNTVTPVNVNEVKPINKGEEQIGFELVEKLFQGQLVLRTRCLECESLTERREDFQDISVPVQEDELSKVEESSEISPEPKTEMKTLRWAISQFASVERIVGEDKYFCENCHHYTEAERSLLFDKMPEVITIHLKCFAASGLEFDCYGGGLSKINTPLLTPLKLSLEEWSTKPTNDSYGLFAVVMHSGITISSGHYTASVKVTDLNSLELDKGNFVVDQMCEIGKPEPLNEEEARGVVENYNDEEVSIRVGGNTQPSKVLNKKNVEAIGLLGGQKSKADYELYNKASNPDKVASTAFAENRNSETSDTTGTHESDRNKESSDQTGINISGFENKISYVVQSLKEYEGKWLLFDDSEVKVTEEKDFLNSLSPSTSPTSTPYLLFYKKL
# Cytochrome P450 1A2 (Homo sapiens), sequence (P05177 whole entry, looked up): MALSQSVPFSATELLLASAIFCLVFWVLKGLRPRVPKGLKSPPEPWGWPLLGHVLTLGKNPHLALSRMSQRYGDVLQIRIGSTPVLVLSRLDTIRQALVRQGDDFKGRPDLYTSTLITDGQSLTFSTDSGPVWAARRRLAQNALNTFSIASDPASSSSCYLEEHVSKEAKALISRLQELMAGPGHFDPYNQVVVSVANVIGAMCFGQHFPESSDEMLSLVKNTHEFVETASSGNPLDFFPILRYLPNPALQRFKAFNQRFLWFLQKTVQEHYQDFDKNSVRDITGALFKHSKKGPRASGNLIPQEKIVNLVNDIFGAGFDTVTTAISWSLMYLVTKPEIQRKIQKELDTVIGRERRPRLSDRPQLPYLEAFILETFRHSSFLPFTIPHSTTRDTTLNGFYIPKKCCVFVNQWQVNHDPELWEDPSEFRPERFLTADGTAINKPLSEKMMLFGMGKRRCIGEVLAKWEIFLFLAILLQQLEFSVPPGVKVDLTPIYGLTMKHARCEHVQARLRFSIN
# Cytochrome P450 2C19 (Homo sapiens), sequence (P33261 whole entry, looked up): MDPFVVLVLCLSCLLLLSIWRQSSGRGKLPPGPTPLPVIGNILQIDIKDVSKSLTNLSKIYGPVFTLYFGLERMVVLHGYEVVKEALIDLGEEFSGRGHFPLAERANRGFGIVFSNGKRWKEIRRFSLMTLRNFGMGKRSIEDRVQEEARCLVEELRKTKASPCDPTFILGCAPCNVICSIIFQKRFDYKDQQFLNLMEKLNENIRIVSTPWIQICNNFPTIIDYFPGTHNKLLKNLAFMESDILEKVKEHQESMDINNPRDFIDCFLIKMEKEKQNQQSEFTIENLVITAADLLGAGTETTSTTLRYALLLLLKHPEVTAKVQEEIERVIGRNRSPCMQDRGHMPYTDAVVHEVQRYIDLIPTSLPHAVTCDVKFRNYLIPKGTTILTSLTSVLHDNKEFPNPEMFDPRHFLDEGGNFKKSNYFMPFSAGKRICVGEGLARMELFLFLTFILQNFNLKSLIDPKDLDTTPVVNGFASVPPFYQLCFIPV
# Cytochrome P450 2C9 (Homo sapiens), sequence (P11712 whole entry, looked up): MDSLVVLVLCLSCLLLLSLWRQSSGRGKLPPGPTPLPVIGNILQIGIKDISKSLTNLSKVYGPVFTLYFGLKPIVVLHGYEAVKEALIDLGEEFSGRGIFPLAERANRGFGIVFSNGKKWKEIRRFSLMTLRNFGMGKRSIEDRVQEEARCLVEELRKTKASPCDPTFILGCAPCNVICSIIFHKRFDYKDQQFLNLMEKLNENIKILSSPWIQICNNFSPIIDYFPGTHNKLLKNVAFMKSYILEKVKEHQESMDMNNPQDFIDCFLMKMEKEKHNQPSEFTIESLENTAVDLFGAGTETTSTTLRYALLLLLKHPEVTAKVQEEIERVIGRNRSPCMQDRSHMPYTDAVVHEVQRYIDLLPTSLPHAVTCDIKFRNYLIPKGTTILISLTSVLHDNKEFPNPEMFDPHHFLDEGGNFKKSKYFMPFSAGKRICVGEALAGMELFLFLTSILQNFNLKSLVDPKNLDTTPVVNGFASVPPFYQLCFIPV
smiles,measurement,setting,value
CCOC(=O)[C@]12C[C@]3(C)CCCN(C(=O)N[C@@H]1c1ccccc1)[C@@H]32,outcome,[1],inactive
same,outcome,[2],inactive
same,Potency,[3],inactive
COC(=O)[C@@]1(C=C2c3ccccc3[C@@H](OC)[C@@H]2C)[C@@H]2Oc3ccccc3[C@@H]21,outcome,[1],inactive
same,outcome,[2],inactive
same,Potency,[3],inactive
S=C=Nc1cccc(C2(N3CCCCC3)CCCCC2)c1,outcome,[4],inactive
same,Potency,[5],inactive
same,outcome,[6],inactive
same,Potency,[7],> 46 µM (inactive)
same,outcome,[8],inactive
same,Potency,[9],inactive
same,Potency,[10],inactive
same,Potency,[11],inactive
same,Potency,[12],inactive
same,Potency,[13],inactive
same,Potency,[14],inactive
CC(=O)[C@]12C[C@]3(C)CCCN(C(=O)N[C@@H]1c1ccccc1)C32 (stereo partly drawn),outcome,[1],inactive
same,outcome,[2],inactive
same,Potency,[3],inactive
O=C1Nc2ccccc2C2(CCN(CCc3ccc(C(F)(F)F)cc3)CC2)O1,Potency,[15],inactive
same,Potency,[11],7.94 µM (active)
COc1cc([C@@H]2c3cc4c(cc3[C@@H](O)[C@H]3COC(=O)[C@H]23)OCO4)cc(OC)c1O,max response,[16],5.77% (inactive)
CC(C)(C)NC[C@@H](O)COc1cccc2[nH]c(C#N)cc12,Potency,[17],> 46 µM (inactive)
same,Potency,[7],> 46 µM (inactive)
same,outcome,[8],inactive
same,Potency,[11],inactive
same,Potency,[18],inactive
same,Potency,[13],inactive
CCOC(=O)[C@]12C[C@]3(C)CCN(C(=O)N[C@@H]1c1ccccc1)[C@@H]32,outcome,[1],inactive
same,outcome,[2],inactive
same,Potency,[3],inactive
COCCOc1ccc(N2CCN(CCn3ncc4c3nc(N)n3nc(-c5ccco5)nc43)CC2)cc1,Potency,[19],inactive
same,"activity change, negative = inhibition",[20],-15.3%
CC(=O)[C@@]12C3[C@@H](CCN3C(=O)N[C@H]1c1ccccc1)[C@H]2c1ccccc1 (stereo partly drawn),outcome,[1],inactive
same,Potency,[3],inactive
O=C1/C(=C\c2ccccc2)C[C@@]2(O)[C@H]3Cc4ccc(O)c5c4[C@@]2(CCN3CC2CC2)[C@@H]1O5,Potency,[5],31.6 µM (active)
same,Potency,[17],> 46 µM (inactive)
same,Potency,[7],> 46 µM (inactive)
same,Potency,[11],inactive
same,Potency,[18],inactive
same,Potency,[13],inactive
same,Potency,[14],inactive
COC(=O)[C@@]12Cc3ccccc3[C@H]1C[C@H](C)[C@@H](C)N2C(=O)C(F)(F)F,outcome,[2],inactive
C=C(C)C(=O)CP(=O)(OCC)OCC,outcome,[1],inactive
same,outcome,[2],inactive
same,Potency,[3],inactive
COC(=O)C1=C[C@H]([C@@H](C)[C@H](OC)c2ccccc2Br)[C@H]2[C@H]1c1ccccc1N2C,outcome,[1],inactive
same,outcome,[2],inactive
same,Potency,[3],1.9 µM (active) and inactive
CCOC(=O)[C@]12C[C@]3(OC)CCN(C(=O)N[C@@H]1c1ccccc1)[C@@H]32,outcome,[1],inactive
same,outcome,[2],inactive
same,Potency,[3],inactive
COC(=O)[C@@H]1[C@@H](c2ccccc2)[C@H]2C(=O)c3c(OC)cc(OC)cc3O[C@@]12c1ccc(OC)cc1,outcome,[1],inactive
same,Potency,[3],inactive
CC(C)C[C@H]1C(=O)N2CCCC2[C@]2(O)O[C@](NC(=O)[C@@H]3C=C4c5cccc6[nH]cc(c56)CC4N(C)C3)(C(C)C)C(=O)N12 (stereo partly drawn),Potency,[15],1 µM (active)
same,Potency,[11],inactive
same,outcome,[21],inactive
